Reference: PubChem BioAssay AID624352 (Sanford-Burnham Center for Chemical Genomics, 2012)
Hit rate of the full screen: of about 360,000 compounds, about 2,600 (0.72%) were called active.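 How the source made its calls: active means inhibition of the luminescence signal of 40% or more relative to plate controls, in a single-dose primary screen at 18.75 µM; inactive means the rest.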 The full list was thinned out, with actives kept by preference.

Assay: HIF-2a reporter inhibitors, primary screen, luminescence, 786-0 RCC cells (AID 624352)
Details: 786-0 RCC cells HIF-2a reporter, luciferase luminescence, overnight; at 18.8 µM; active compounds read high

| SMILES | inhibition |
| --- | --- |
| CCOC(=O)[C@]12Cc3cc(OC)ccc3[C@H]1N(C(C)C)C(=O)c1ccccc12 | 24.5% (inactive) |
| C[C@]12CC[C@H](O)C[C@H]1CC[C@@H]1C2CC[C@]2(C)[C@@H](C3=CC(=O)OC3)[C@@H](O)C[C@]12O (stereo not given in full) | 33.4% (inactive) |
| Cc1nn(-c2ccccc2)c(C)c1NC(=O)COC(=O)Cc1ccccc1 | 8.24% (inactive) |
| CC(Cc1cccs1)NCc1ccc(Cl)cc1 (stereo not given) | -5.05% (inactive) |
| COC(=O)C[C@H]1CC[C@H]2NC[C@@H](O)COC[C@@H]2O1 | 10.3% (inactive) |
| Cc1cccc(-n2c(O)c(/C=N/N3CCOCC3)c(=O)[nH]c2=S)c1 | 19.1% (inactive) |
| CC=C(C)C(=O)OC1CCN2CC=C(COC(=O)C(O)(C(C)OC)C(C)(C)O)C12 (stereo not given) | 3.51% (inactive) |
| O=c1[nH]c(=O)n(-c2ccc(F)cc2)c(O)c1C=NCCN1CCCCC1 | 24.6% (inactive) |
| CCCCCCCCCCCCn1ccc(=N)cc1 | 51.2% (active) |
| Cc1nc2nc(C)c(CCC(=O)N3CCC4(CC3)OCCO4)c(C)n2n1 | -0.723% (inactive) |
| CN(C)CC1Oc2ccccc2OC1(O)c1ccccc1 (stereo not given) | 55.3% (active) |
| CC(=CCOc1ccc2ccc(=O)oc2c1)C1=CC(=O)C(C)(C)O1 | 65.2% (active) |
| O=P(OC1=CCCCC1)(c1ccccc1)c1ccccc1 | 12.4% (inactive) |
| Cc1ccc(C(C)C)c(OCC(=O)N2CCN(CC(=O)N3CCOCC3)CC2)c1 | -3.94% (inactive) |
| COC1C(O)C(C)OC(OC2CCC3(C=O)C(CCC4C3CCC3(C)C(C5=CC(=O)OC5)CCC43O)C2)C1O (stereo not given) | 82.4% (active) |
| COc1ccc(Br)cc1CNCCc1cccc(Cl)c1 | 7.99% (inactive) |
| CCOC(=O)[C@]12Cc3ccccc3[C@H]1N(C1CCCCC1)C(=O)c1cc(OC)ccc12 | 81.9% (active) |
| O=c1c2ccccc2nc(CBr)n1-c1ccc(Cl)cc1 | -7.93% (inactive) |

| SMILES | inhibition |
| --- | --- |
| C[C@]12CC[C@H](O)CC1=C([N+](=O)[O-])CC1C2CC[C@@]2(C)C1CC[C@@H]2O (stereo not given in full) | -4.21% (inactive) |
| CCC(C)(O)C(=O)OC1C(=O)OC2CC3C(C)=CC(=O)C(O)C3(C)C3C4(O)OCC23C1C(C)C4O (stereo not given) | 66.3% (active) |
| COC(=O)C1=C(c2cc3ccccc3s2)C[C@@H]2CC[C@H]1N2C(=O)NC(C)C | 6.19% (inactive) |
| O=C1NC(=O)C(Cc2ccccc2)C(=O)N1 | 0.735% (inactive) |
| CCOC(=O)C1CN(C)CCC1=O (stereo not given) | 12.2% (inactive) |
| CC1([N+](=O)[O-])COP(=O)(Nc2ccc(F)cc2)OC1 (stereo not given) | 17.4% (inactive) |
| NC(=O)Nc1cccc(C(F)(F)F)c1 | 1.29% (inactive) |
| COC(=O)CN(CCCl)P1(=O)OCCCN1CCCl (stereo not given) | 6.36% (inactive) |
| COc1ccc(CCn2c(O)c(C=NCCCn3ccnc3)c(=O)[nH]c2=O)cc1OC | 11.2% (inactive) |
| Cc1nc2ccccn2c1P(=S)(N1CCCCC1)N1CCCCC1 | 18.1% (inactive) |
| CC[C@H]1CC2CN3CCc4c([nH]c5ccccc45)C(C(=O)OC)(C2)C13 (stereo not given in full) | 20.3% (inactive) |
| CN1CCN(Cc2ccccc2C(F)(F)F)CC1 | 9.38% (inactive) |
| CC(C)c1c(CN(C)C(C)Cc2ccccc2)n(C)n(-c2ccccc2)c1=O (stereo not given) | 17.5% (inactive) |
| CC(=O)OC1C2(CC3N4C(=O)C5(CO)SSC4(CC31O)C(=O)N5C)OC(C)C(C)(C)C2=O (stereo not given) | 91.3% (active) |
| Cc1ccc(P(=S)(c2ccc(C)o2)N2CCOCC2)o1 | -0.609% (inactive) |
| COc1cc(OC)cc(C2(C#N)CCN(C)CC2)c1 | 13.2% (inactive) |
| c1ccc2sc(C3CCCNC3)nc2c1 (stereo not given) | -94.5% (inactive) |
